# Reference: the supplement of paper PMC6555819
# System: PPARg:RXRa IVT, anti-PPARg (NR concentration 270 nM, RXRa partner concentration 90 nM)
# Test: PBM binding z-score (relative to random genomic background probes); higher = stronger binding; sequences stand for … in GC…GCGATTGACAGCGTAGAATGAAGG
# Summary of the method: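 Ligand-free nuclear receptor dimers were bound for 1 h to custom Agilent 4×180K protein-binding microarrays. Detection used antibodies against each partner (one per run). Binding z-scores rest on regression-normalized fluorescence, with random background probes as the reference.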
row,Sequence,PBM binding z-score
1,AATACTGGGTCATCGTAGGCCAGAGTACGCACAG,6.97
2,CAGCCTAGGTCAGGGCCGGTATAGGAGGAACGTT,1.52
3,TAGCCTAGTTCATTGGGCCAGTATAGTACGCATC,1.68
4,ATCGAAAGGTCGAAGTGAGTATAGAGAAAGGGAA,1.01
5,GCTAGTTGGTCAGTAACAGGTCACACACCGGTCG,1.57
6,GCTAGTTGTTCAGTAAAAGGTCACACACCGGTCG,1.95
7,CCGACTGAGGCATAAGGTTACCATAAGCCAGCCC,-0.451
8,GATACAGGGTCAGCTAAAGGCCAGAGTATGGAAA,2.78
9,CCGACTGGAGCAAAGGTTACCATACTCAGTACGA,3.51
10,CGTCCAAGGTCAGAGAGGTCAGTGGATGCCGAGT,3.74
11,ACTAGTTGGTCAGCTGAGGTCACCCACAATTCGG,2.73
12,ATCTCTTGGTAAAGTTCAGTGAAAGATCGATAGA,0.63
13,CAAACTAGGTCAAGAGGTCGAAGTCCGCTTCCCG,7.97
14,TAGTCTAGGTCATGCGGGCCAGTATAGTGTCGGC,6.05
15,CCCACTGGGCCAAAGGTCATTGATTCCAATGCTC,6.2
16,ACTAGCAGGCCAAGTTTGGGTCACTCTAACAAAG,1.15
17,CATACAGGGTCAGCTAGTCCAGAGTAGGGACGGC,2.25
18,GCTGCTAGGTCAAATGATGGTCAGCTAAAGCTCG,4.16
19,TGAAAGAGGTTAAAGATCAGGGAACGTGGCGTCG,2
20,AGAACGAGGGCAATGAATTGATAGCACGGGTGGC,2.58

row,Sequence,PBM binding z-score
1,ATATGTGGGTTACATCCGGGTCATTCAGGCTATG,6.81
2,ATACCAGGGTGATCGTGAGGTCGTTGATACTAAC,1.34
3,TCTAGCAGGCCAGACGGTCACTCAAGAGGTACGG,0.0624
4,ACTATTAGTTGAAACGAGGGCAACCGATAGGTTG,1.73
5,GCTGCTAGGTCAACTGATAGTCAGCTAAAGCTCG,4.12
6,GCTAGCGGGCCATTTGGGTCACTCAATGACGGGC,1.48
7,CCGACTGGGGCTTAAGGTTACCATAAGCCAGCCC,0.428
8,CGAACGAGGGCATGTGTTGATAGCAAATGCCGAT,1.67
9,CAAACTAGGTCAAGGGTCAAAGTCGAGCCAACCA,9.08
10,AGAACGAGGGCAATGAGTTGATAGAACGGGTGGC,2.76
11,ATCTCTATGTAAAGTTCAGTGAAAGATCGATAGA,0.863
12,GCTTGTAGATCAAGGTTAAGAAAGACTAAGCTAA,1.3
13,GCTATTAGTTGAAGGGGCAACCGAATGATTCTCG,-0.0967
14,AGTCAAAGTTCACTAGGTACCGTAAGATTCAGCT,3.48
15,TAGCCTAGGTCAGATCGGGCCTGTATACGCTATA,1.36
16,TCATATAGGTAAAGGTGTAAGTCGAACGATATGA,3.04
17,GCGACTGGGGCATCAGCAGGTTACCATAACTTAA,3.27
18,GCAGACAGGTGAAACGCAGGTAAATCAGGGTGGC,0.429
19,CAAACTAGGTCACCGGAAGGTCAAAGTCCGCATG,8.91
20,ACTATTAGTTGACTTAGGGTAACCGATACGACGC,0.626
